From PubChem BioAssay
Shown are actives, neighbours in structure and some others; about 0.5% of the full set was active somewhere.
TRPV1 ag = HTS Assay for Compounds that Act as Agonists of the Vanilloid Receptor 1; hit rate 0.19% among 320,000; Transient receptor potential cation channel subfamily V member 1 (Homo sapiens), Q8NER1; AID 540275, 2011; activation, % at 8.33 µM; TRPV1-expressing cells, Fluo-8 calcium influx, agonist mode; in the data active means activation above about 80%; inconclusive means between about 30% and that limit
Target sequence (Q8NER1 whole entry, looked up): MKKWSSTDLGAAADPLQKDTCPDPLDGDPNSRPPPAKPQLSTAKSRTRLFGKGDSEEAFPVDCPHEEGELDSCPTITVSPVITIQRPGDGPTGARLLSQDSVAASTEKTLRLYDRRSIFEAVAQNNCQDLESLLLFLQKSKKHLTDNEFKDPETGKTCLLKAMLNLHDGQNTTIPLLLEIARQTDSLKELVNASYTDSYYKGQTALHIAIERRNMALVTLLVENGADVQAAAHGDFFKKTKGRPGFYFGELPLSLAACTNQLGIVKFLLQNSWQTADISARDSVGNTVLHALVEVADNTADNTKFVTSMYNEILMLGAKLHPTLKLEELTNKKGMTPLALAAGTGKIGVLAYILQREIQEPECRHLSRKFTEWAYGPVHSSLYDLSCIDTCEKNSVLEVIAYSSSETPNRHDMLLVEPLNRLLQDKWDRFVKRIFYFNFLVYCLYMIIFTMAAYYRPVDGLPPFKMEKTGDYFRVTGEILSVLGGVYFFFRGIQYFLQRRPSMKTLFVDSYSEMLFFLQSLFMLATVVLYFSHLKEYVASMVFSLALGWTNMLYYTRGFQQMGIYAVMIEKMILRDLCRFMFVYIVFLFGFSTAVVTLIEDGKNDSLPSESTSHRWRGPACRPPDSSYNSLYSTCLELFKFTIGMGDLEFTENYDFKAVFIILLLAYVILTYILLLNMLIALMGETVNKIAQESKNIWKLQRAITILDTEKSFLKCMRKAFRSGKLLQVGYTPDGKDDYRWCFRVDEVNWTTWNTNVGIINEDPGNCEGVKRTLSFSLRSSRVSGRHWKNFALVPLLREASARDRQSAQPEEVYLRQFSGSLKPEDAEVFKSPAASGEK
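Cells expressing TRPV1 were dye-loaded with Fluo-8 and read kinetically: 10 s baseline, 3 min after compound (agonist portion), then 2 min after EC20 capsaicin (allosteric enhancer portion). Calcium-bound dye fluorescence at 480/520 nm.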
TRPV1 PAM = HTS Assay for Compounds that Act as Potentiators of the Vanilloid Receptor 1; Transient receptor potential cation channel subfamily V member 1 (Homo sapiens), Q8NER1; TRPV1-expressing cells, Fluo-8 calcium influx, capsaicin EC20 potentiation; potentiation, % at 8.33 µM; hit rate 0.02% among 320,000; in the data active means potentiation above about 80%; inconclusive means between about 30% and that limit
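Fluo-8 calcium influx in TRPV1-expressing cells, kinetic read (ex 480/em 520 nm). Compound added and read 3 min for agonist activity, followed by capsaicin at EC20 final and 2 min further read for enhancement.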
A-T KAP1 phos = qHTS Assay for Identifying a Potential Treatment of Ataxia-Telangiectasia; F2112 A-T fibroblasts, KAP-1 phosphorylation AlphaLISA; neocarzinostatin DNA damage 30 min before lysis; Potency, µM (top dose mostly 57.5 µM), most hits filed as activators; hit rate 0.19% among 320,000; AID 485349, 2010; further: nearly all actives have a fitted effect of over 45% in size
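ATM-like activity read as KAP-1 phosphorylation via AlphaLISA donor/acceptor antibody pairs after lysis and 6 hr at 25C. Cells were ATM-null patient fibroblasts (F2112, hTERT), dosed 60 min, then exposed to the DSB inducer NCS for 30 min.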
TRPML1 agonist = qHTS for Agonists of the Human Mucolipin Transient Receptor Potential 1 (TRPML1) | Mucolipin-1 (Homo sapiens), Q9GZU1 | TRPML1-expressing cells, Ca2+ dye fluorescence, FDSS | activation, % (test concentration not listed) | hit rate 0.12% among 410,000 | AID 624414, 2012; in the data active means activation above about 50%; inconclusive means mostly about 30% to 49%
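Tet-induced TRPML1-DL cells, 1,500 per well, cultured overnight, were loaded with a no-wash Ca2+ dye for 45–90 min. Calcium fluorescence was recorded on the FDSS for 110 s after compound addition, before the EC80 agonist (4 uM 54-4) was added.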
TRPML1 inh = qHTS for Inhibitors of the Human Mucolipin Transient Receptor Potential 1 (TRPML1). Mucolipin-1 (Homo sapiens), Q9GZU1. TRPML1-inducible cells, Ca2+ dye fluorescence, FDSS; hits give low values; inhibition of EC80 agonist-evoked calcium signal. activity change, negative = inhibition, % (no concentration beside the values). hit rate 0.02% among 390,000. AID 624415, 2012; in the data active means activity change below about -50%; inconclusive means between about -30% and that limit;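 further: stimulus is agonist 54-4 at its EC80 concentration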
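TRPML1-DL cells, Tet-induced overnight (~16 h, 37 °C) at 1,500 cells/well, were loaded with Ca8 no-wash dye plus quencher for 45-90 min at room temperature. Compounds were pinned during FDSS kinetic reading; agonist 54-4 at EC80 (4 uM final) then added.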
RGS4 inh = Inhibitors of Regulator of G Protein Signaling (RGS) 4: qHTS. Transcreener GDP fluorescence polarization, RGS4-accelerated GTP hydrolysis. Potency, µM (series often up to 114 µM), hits mostly inhibitors. AID 504845, 2011. Regulator of G-protein signaling 4 (Homo sapiens), P49798. hit rate 0.039% among 390,000; further: nearly all actives have a fitted effect of over 75% in size
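MLSMR compounds (23 nl, pin-transferred) preincubated 10 min at room temperature with a 500nM (2x) first reagent, then RGS4 at 900nM (2x) plus Transcreener GDP mix added; fluorescence polarization (620/688 nm) read before and after 90 min at 30 °C.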
Hits are given with their value; - = inactive; ? = inconclusive; . = no result given; ! = a repeat was not active; [ ] = dose if it differs, or a comment. Unless noted, the call rests on the fitted dose curve; in most records, active means well fitted curve in the direction sought with a large enough effect; inconclusive means small, poorly fitted or top-dose-only effect, or another doubt; inactive means no such curve, though single readings can be large; an effect the other way counts as inactive or inconclusive.

SMILES	TRPV1 ag	TRPV1 PAM	A-T KAP1 phos	TRPML1 agonist	TRPML1 inh	RGS4 inh
COc1cccc(CNc2ccc3nc(-c4ccc(N)cc4)c(OC)n3n2)c1	.	.	.	.	.	37.7µM!
CCOC(=O)c1ccc(Nc2nnc(C)c3ccccc23)cc1	86	-	-	-	-	-
Cc1ccc(CNC(=O)CSCc2ccccc2)cc1	?	-	-	-	-	-
CNC(=O)c1ccsc1NC(=O)CCS(=O)(=O)c1ccc(C)cc1	-	-	-	-	-	-
O=C(CNc1n[nH]c(=O)[nH]c1=O)N/N=C/C1CC=CCC1 (stereo unspecified)	-	-	32µM	-	-	-
Cc1ccc(C)c(OCCCN2CCc3ccccc3C2)c1	-	-	-	-	-	-
Cc1cccc(NC(=S)NCc2ccc(F)cc2)c1C	?	-	-	-	-	-
O=C(NCc1ccc(F)cc1)C1CCCN(c2nc3ccsc3c(=O)s2)C1 (stereo unspecified)	83	-	-	-	-	-
COc1ccc2c(c1C)CCC(C)(C#N)C2=O (stereo unspecified)	.	.	.	77.9	-	-
O=c1c2ccccc2nc(SCc2ccccc2)n1CC1CCCO1 (stereo unspecified)	?	-	14µM	.	.	-[11.4 µM]
COc1cc2c(C(=O)N3CCN(C)CC3)c(C)n(-c3ccccc3)c2cc1Br	-	-	-	-	-	-
COC(=O)c1c(-c2ccc(OC)cc2)sc2cc3c(cc12)OCO3	-	-	-	-	-	-
COc1ccc(-c2cc3cc(C(=O)O)ccn3c2C(=O)c2ccccc2)cc1	-	-	-	-	-	-
O=C(NCC1CCCCC1)c1cc(-c2cc(F)ccc2OCC2CCCO2)n[nH]1 (stereo unspecified)	.	.	.	-	.	.
O=C(C[C@H]1C(=O)N(C2CCCCC2)C[C@@H]1Cc1ccccc1)Nc1ccccc1	85	-	-	-	-	-
COc1ccc(-n2nc(C(=O)NCC(=O)NCCCN3CCCCCC3)c3ccccc3c2=O)cc1Cl	-	81.0	-	-	-	?
Cc1cc(=O)n2nc(N3CCCC(C(=O)NCc4ccc(F)cc4)C3)sc2n1 (stereo unspecified)	-	-	-	-	-	-[11.4 µM]
N=C1/C(=C\c2coc3ccccc3c2=O)C(=O)N=C2SC=CN12	?	-	-	72	-	-
COc1ccc(-c2c(-c3cc(OC)cc(OC)c3)n(C)c3ccc(Br)cc23)cc1	-	-	-	-	-	-
C[C@@H]1CN([C@H](C)CO)C(=O)CCCn2nncc2CO[C@@H]1CN(C)S(=O)(=O)c1cccs1	.	.	.	-	-	.
CCCOc1cccc(OCCSc2nc(C)cc(=O)[nH]2)c1	81.6	-	-	-	-	-
Cc1ccc(NC(=O)Cn2c(O)c(N=NC(N)=S)c3ccccc32)cc1	-	-	-	-	-	-
CCOC(=O)C(NC(=O)c1ccc(F)cc1)(Nc1sc2c(c1C(N)=O)CCC2)C(F)(F)F (stereo unspecified)	-	-	-	-	-	-
Cc1c(-n2cc(C(=O)c3cc(F)ccc3O)cc(C#N)c2=O)c(=O)n(-c2ccccc2)n1C	-	-	-	-	-	-
O=C1CCC/C(=N/NC(=O)c2sc3ccccc3c2Cl)C1	-	-	-	58	-	-
SMILES	TRPV1 ag	TRPV1 PAM	A-T KAP1 phos	TRPML1 agonist	TRPML1 inh	RGS4 inh
CCN1CCc2c(sc(NC(=O)Nc3ccc(Cl)c(Cl)c3)c2C(N)=O)C1	82	-	25µM	81	-	?
COc1ccc(C2=NS(=O)(=O)N(C)C(C(=O)NC3CCCCC3)=C2)cc1OC	-	-	-	-	-	-
N#Cc1c(-c2ccccc2)cc(-c2ccccc2)[nH]c1=O	-	-	0.79µM	-	-	-
COC(=O)c1ccc2c(=O)n(CCN3CCOCC3)c(SCC(=O)c3ccccc3)nc2c1	-	-	18µM	-	-	-
O=C(c1ccccc1)n1nnc2ccccc21	-	-	.	-	-	-
COc1cc(N2Cc3ccccc3C2)ccc1C=O	-	94	-	-	-	-
CCOC(=O)C1CCN(c2ncnc3c2c(-c2ccccc2)cn3-c2ccccc2)CC1	-	-	-	75	-	-
CCCc1nn(C)c(C(=O)Nc2ccc(Cl)cc2)c1Cl	-	-	-	-	-	-
N#Cc1cc(C(=O)c2ccccc2O)cn(-c2nccs2)c1=O	87	-	-	64	-	-
CC1(C)Cc2c(c(N3CCOCC3)nc3sc(-c4ccc(C(=O)O)o4)c(N)c23)CO1	-	?	-	-	-	?
CCOc1cc(-c2c(C#N)c(N)nc3c2CCc2ccccc2-3)ccc1O	-	-	-	-	-	-
CCOC(=O)c1c(NC(=O)CN(CC)CC)sc2c1CCC2	-	-	22µM	-	-	-
CCOC(=O)c1sc(-c2ccccc2)cc1NC(=O)Nc1ccccc1	88	-	-	-	-	-
Cc1cccc(N2CCN(c3ncnc4c3c(-c3ccccc3)cn4-c3ccccc3)CC2C)c1 (stereo unspecified)	.	.	.	51	-	-
CCOc1ccccc1NS(=O)(=O)c1ccc2[nH]c3c(c2c1)CCCCC3	.	.	.	-	-	-
COc1ccc(N=Nc2nc3ccc(Br)cc3n2C)cc1	-	-	-	54	-	-
Cc1cc(C)c(-c2noc(C(=O)OC(C)(C)C)c2C(=O)OC(C)(C)C)c(C)c1	-	-	-	53	-	-
S=c1[nH]nc(-c2ccccn2)n1/N=C/c1ccc(Cl)c(Cl)c1	-	-	-	-	-	?
COc1cc(CCC(=O)N2CCN(c3ccc([N+](=O)[O-])cc3)CC2)cc(OC)c1OC	-	-	-	-	-	-
Cc1cc(C)cc(NC(=O)CN2C(=O)COc3ccc(S(=O)(=O)Nc4ccccc4)cc32)c1	.	.	.	-	-	-
Cc1ccc(S(=O)(=O)Nc2ccccc2N2CCCCC2)cc1	.	.	-	76	-	-
O=C(Nc1ccccc1Oc1ccccc1)c1cccs1	-	-	3.55µM	-	-	-
CCN(CC)c1ccc2cc(-c3nnc(-c4cccc(Cl)c4)o3)c(=O)oc2c1	.	.	.	61.9	-	-
COc1ccc(CCN(C)C(=O)COc2cccc(-n3cnnn3)c2)cc1OC	.	.	-	-	-	-
